Data published in the supplement of paper PMC3545927.
Some of the results follow. The true hit rate is not given.

Target: furin, P09958
Experiment: furin cleavage Z-score vs untreated control; higher = more cleavage, active = 3.5 or more, inactive = 1 or less, 8 variable residues between constant flanks
Procedure: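 Multiplexed peptide-cDNA fusion cleavage assay. 8-mer variable peptides flanked by constant Cys-Ala (N-term) and Ala-Gly-Asn-Ala-Ser-Ala-Ser-Ala (C-term) and conjugated to a cDNA oligonucleotide were bead-immobilised via the N-terminus. They were treated with purified furin at a 1:10 enzyme:substrate ratio in 50 mM HEPES pH 7.5, 1 mM CaCl2, 100 mM NaCl for 7.5, 15 or 30 min. Released cDNA was counted by next-generation sequencing, and log counts versus no-furin controls were lowess-adjusted and converted to robust Z-scores.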

Sequence of furin, P09958 (P09958 whole entry): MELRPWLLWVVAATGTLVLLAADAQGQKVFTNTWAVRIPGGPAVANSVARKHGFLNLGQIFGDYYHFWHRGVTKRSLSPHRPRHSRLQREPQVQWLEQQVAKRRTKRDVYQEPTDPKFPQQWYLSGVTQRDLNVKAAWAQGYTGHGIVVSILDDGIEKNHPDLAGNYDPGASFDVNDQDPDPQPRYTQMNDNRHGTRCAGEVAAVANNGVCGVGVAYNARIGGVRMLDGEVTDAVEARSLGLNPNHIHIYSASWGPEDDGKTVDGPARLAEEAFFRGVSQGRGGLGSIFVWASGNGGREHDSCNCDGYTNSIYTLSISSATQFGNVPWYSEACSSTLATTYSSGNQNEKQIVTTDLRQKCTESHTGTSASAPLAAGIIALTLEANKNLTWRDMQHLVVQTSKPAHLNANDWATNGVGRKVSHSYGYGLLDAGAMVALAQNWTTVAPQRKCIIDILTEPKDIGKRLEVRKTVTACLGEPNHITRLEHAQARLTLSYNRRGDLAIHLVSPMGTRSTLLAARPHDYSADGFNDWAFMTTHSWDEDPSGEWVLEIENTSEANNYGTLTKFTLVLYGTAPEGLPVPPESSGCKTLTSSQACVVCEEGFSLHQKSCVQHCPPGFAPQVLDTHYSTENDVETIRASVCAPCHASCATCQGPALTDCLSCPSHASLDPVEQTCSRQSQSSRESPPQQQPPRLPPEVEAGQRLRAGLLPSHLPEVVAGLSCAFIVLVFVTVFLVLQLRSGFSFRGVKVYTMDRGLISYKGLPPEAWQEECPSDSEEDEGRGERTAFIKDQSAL

| Sequence | furin cleavage Z-score (7.5 min) | furin cleavage Z-score (15 min) | furin cleavage Z-score (30 min) |
| --- | --- | --- | --- |
| CALSTGCVVIAGNASASA [HC998] | -0.865 (inactive) | -1.26 (inactive) | 1.11 |
| CAAAGLQDCTAGNASASA [HC1523] | -0.616 (inactive) | -1.19 (inactive) | -0.342 (inactive) |
| CASTHCSAHLAGNASASA [HC2515] | 0.673 (inactive) | 1.32 | -0.709 (inactive) |
| CAAVCTRGVAAGNASASA [HC752] | 0.499 (inactive) | 0.0628 (inactive) | 1.04 |
| CASNSLLRHHAGNASASA [HC1384] | 0.356 (inactive) | -0.0116 (inactive) | 0.517 (inactive) |
| CAASSREIRQAGNASASA [FS-1446] | 0.448 (inactive) | 1.14 | 0.453 (inactive) |
| CARSYRIVRTAGNASASA [FS-1934] | 5.65 (active) | 7.17 (active) | 7.79 (active) |
| CARSYRDSGIAGNASASA [FS-2463] | 0.464 (inactive) | 1.76 | -0.62 (inactive) |
| CAASSRWRRHAGNASASA [FS-117] | 6.7 (active) | 5.67 (active) | 5.46 (active) |
| CALARRQRRHAGNASASA [FS-266] | 7.59 (active) | 7.8 (active) | 6.43 (active) |
| CANIRTGVRTAGNASASA [HC799] | -0.448 (inactive) | -0.243 (inactive) | -0.393 (inactive) |
| CASASRNRRHAGNASASA [FS-1276] | 12.5 (active) | 11.1 (active) | 8.5 (active) |
| CAREMRALACAGNASASA [FS-2917] | 0.375 (inactive) | -0.261 (inactive) | 0.24 (inactive) |
| CATTYCSGSWAGNASASA [HC1869] | -2.31 (inactive) | -0.739 (inactive) | -0.526 (inactive) |
| CAGAVYTFYGAGNASASA [HC553] | -0.781 (inactive) | -1.17 (inactive) | -0.823 (inactive) |
| CADYEVVTSTAGNASASA [HC2289] | 0.403 (inactive) | 0.654 (inactive) | 0.0996 (inactive) |
| CASHARPRWIAGNASASA [HC1653] | 0.938 (inactive) | 1.44 | 0.423 (inactive) |
| CASARRGREIAGNASASA [HC662] | 7.44 (active) | 8.55 (active) | 8.19 (active) |
| CAFTFSPRRHAGNASASA [HC306] | -1.3 (inactive) | -0.113 (inactive) | -0.24 (inactive) |
| CARCYRSCETAGNASASA [FS-1688] | -1.32 (inactive) | 0.463 (inactive) | -0.398 (inactive) |
| CASSKRNRRHAGNASASA [FS-1418] | 10.5 (active) | 12 (active) | 10.1 (active) |
| CARSHRMRRHAGNASASA [FS-1272] | 12.9 (active) | 13.7 (active) | 9.81 (active) |
| CARSHRDTATAGNASASA [FS-1791] | 0.447 (inactive) | 1.01 | -0.325 (inactive) |
| CASSKRAEAPAGNASASA [FS-2852] | -1.06 (inactive) | -1.45 (inactive) | 0.412 (inactive) |
| CAAEEDEREIAGNASASA [HC1291] | -0.251 (inactive) | -1.7 (inactive) | -0.863 (inactive) |
| CARSHRSCRTAGNASASA [FS-1792] | 0.788 (inactive) | 2.22 | 3.59 (active) |
| CAYLTRDPTTAGNASASA [HC1562] | -1.51 (inactive) | -0.691 (inactive) | -1.7 (inactive) |
| CADWEVVTSTAGNASASA [HC2288] | -1.03 (inactive) | -0.418 (inactive) | -0.194 (inactive) |
